# Measured values published in PubChem BioAssay.
# Tests used:
# [1] = system: Human papillomavirus type 1a protein E7 (residues 44-93); experiment: small molecules binding HPV E7 44-93 – biochemical, small-molecule microarray, residues 44-93, 635 nm fluorescence, primary screen (AID 1108); conditions: fluorescence 635 nm, higher = more signal;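 also: E7 fragment applied at 1 µg/mL in TBST for 1 h at 4 C; score combines spot fluorescence with its signal to noise ratio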
# [2] = hepatitis C replication reporter changes, two-sided – Huh7 cells, luciferase reporter, HCV replication inhibitor project, primary screen (AID 1109); conditions: Huh7 HCV replicon luciferase reporter, 48 h; higher = more signal;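 also: huh7 hepatoma cells harbouring a luciferase neomycin HCV replicon reporter; luciferase luminescence as measure of HCV replicon replication; test concentration not given here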
# [3] = target: Left-right determination factor 2 (Homo sapiens) (UniProt O00292); experiment: small molecules binding LEFTY2 protein – biochemical, small-molecule microarray, 635 nm fluorescence scan, primary screen (AID 1110); conditions: higher = more signal
# [4] = target: Calmodulin-1 (Homo sapiens) (UniProt P0DP23); experiment: small molecules binding calmodulin-1 with EGTA – biochemical, small-molecule microarray, Cy5-labelled CALM1, profiling panel (AID 1111); conditions: Cy5-CALM1 binding fluorescence, higher = more signal;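 also: labelled calmodulin applied in Tris saline Tween buffer holding calcium plus EGTA and DTT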
# [5] = target: Calmodulin-1 (Homo sapiens) (UniProt P0DP23); experiment: small molecules binding Ca-loaded calmodulin-1 – biochemical, small-molecule microarray, Cy5-labelled CALM1, plus calcium, artefact control for SMM control-protein annotation, profiling panel (AID 1112); conditions: Cy5-CALM1 binding fluorescence, higher = more signal;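 also: score merges spot fluorescence with signal to noise from triplicate slides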
# [6] = probe aWnt5a binding to arrayed compounds – biochemical, biotinylated probe, 635/667 nm fluorescence, primary screen (AID 1113); conditions: small-molecule microarray, higher = more signal;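 also: score merges 667 nm fluorescence intensity with signal-to-noise per printed feature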
# [7] = probe aShh binding to arrayed compounds – biochemical, biotinylated probe, 635/667 nm fluorescence, primary screen (AID 1114); conditions: small-molecule microarray, higher = more signal;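 also: probe is biotin-labelled aShh protein from a stem cell growth factor screen; measures binding of labelled protein to compounds printed on the slide; score merges feature fluorescence at 667 nm with signal-to-noise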
# [8] = probe aNog binding to arrayed compounds – biochemical, biotinylated probe, 635/667 nm fluorescence, primary screen (AID 1115); conditions: small-molecule microarray, higher = more signal;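 also: probe is biotinylated aNog protein used at 0.15 µg/mL for 1 h at 4 C; z-score combines 667 nm fluorescence of each spot with its signal to noise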
# [9] = target: Torsin-1A-interacting protein 1 (Homo sapiens) (UniProt Q5JTV8); experiment: compound microarray binding of lysate hLAP1 – cell lysate, small-molecule microarray, COS7 lysate, 635/667 nm fluorescence, primary screen (AID 1116); conditions: 635 nm fluorescence, higher = more signal
# [10] = target: Alpha-bungarotoxin (Bungarus multicinctus) (UniProt P60615); experiment: compounds binding labelled alpha-BTX control protein – biochemical, small-molecule microarray, Alexa647 label, 635/667 nm fluorescence, artefact control for SMM control protein annotation, profiling panel (AID 1117); conditions: alpha-BTX-A647 binding fluorescence, higher = more signal
# Alpha-bungarotoxin (Bungarus multicinctus), sequence (P60615 whole entry, looked up): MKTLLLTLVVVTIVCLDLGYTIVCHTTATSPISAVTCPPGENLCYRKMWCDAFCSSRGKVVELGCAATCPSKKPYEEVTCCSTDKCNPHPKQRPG
# Left-right determination factor 2 (Homo sapiens), sequence (O00292 whole entry, looked up): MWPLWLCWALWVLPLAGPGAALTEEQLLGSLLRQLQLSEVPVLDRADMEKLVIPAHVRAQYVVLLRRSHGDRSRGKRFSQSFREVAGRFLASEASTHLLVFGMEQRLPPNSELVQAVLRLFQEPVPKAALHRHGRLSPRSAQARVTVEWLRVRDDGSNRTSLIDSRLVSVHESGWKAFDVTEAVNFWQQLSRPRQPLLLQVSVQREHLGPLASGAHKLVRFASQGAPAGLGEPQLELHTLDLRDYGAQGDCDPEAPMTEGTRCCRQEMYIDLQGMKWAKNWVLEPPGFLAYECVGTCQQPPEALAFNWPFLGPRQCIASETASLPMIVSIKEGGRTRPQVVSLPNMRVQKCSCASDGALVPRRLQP
# Torsin-1A-interacting protein 1 (Homo sapiens), sequence (Q5JTV8 whole entry, looked up): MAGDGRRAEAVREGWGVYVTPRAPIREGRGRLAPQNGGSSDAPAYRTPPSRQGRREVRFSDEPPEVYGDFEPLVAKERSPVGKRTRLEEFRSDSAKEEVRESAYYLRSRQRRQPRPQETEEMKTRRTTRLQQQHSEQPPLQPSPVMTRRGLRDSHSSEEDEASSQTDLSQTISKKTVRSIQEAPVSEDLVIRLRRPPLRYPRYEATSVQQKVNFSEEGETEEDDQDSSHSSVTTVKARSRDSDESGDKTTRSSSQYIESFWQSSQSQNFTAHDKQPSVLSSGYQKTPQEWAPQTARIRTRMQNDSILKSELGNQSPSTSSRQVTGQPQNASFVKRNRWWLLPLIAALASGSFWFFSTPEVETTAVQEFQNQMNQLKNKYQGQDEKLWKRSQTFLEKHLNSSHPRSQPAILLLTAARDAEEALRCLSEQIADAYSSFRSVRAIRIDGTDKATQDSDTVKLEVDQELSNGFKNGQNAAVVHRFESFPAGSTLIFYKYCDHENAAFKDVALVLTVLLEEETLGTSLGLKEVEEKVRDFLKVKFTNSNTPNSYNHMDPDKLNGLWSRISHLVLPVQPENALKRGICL
SMILES,composite z-score [1],z-score [2],composite z-score [3],composite z-score [4],composite z-score [5],composite z-score [6],composite z-score [7],composite z-score [8],composite z-score [9],composite z-score [10]
CC(C)(C)N1C(=O)[C@H]2[C@H]3[C@H](O)[C@H](O)CC(=NOC[C@@H](O)COCc4ccco4)[C@@H]3CC[C@H]2C1=O,-0.266,-0.287,0.0349,-0.235,0.314,-0.0685,-0.16,-0.0733,1.45,1.65
COC(=O)[C@H](C)NC(=O)CCC1CC(OC(=O)NCCc2ccc(F)cc2)CC2(CCCC(COC(=O)NCc3ccccc3)O2)O1 (stereo not given in full),1.32,-1.18,0.816,0.516,-0.796,-0.141,-0.221,-0.384,0.708,0.574
COc1ccc(COC(=O)NN=C2C[C@@H](O)[C@@H](O)[C@@H]3[C@@H]4C(=O)N([C@@H](C)c5ccccc5)C(=O)[C@@H]4CC[C@H]23)cc1,-1.05,-1.66,-0.291,-0.0436,0.073,-0.0405,0.0121,0.314,-0.484,0.471
CC(=O)OC[C@H]1O[C@H](CCON=C(C)CCN2CCCc3nc(C)c(C)cc32)C=C[C@@H]1OC(C)=O,1.33,-0.186,0.686,-0.191,-0.947,-0.0229,-0.138,0.189,0.489,0.133
COc1ccc2c(c1)O[C@@H](c1cccc(C(F)(F)F)c1)[C@H](O)C2=O,0.368,1.18,0.428,0.172,-0.427,-0.172,-0.304,-0.0496,0.342,0.375
COC(=O)CC=C[C@@H](C)[C@@H](C=NOC[C@@H](C)[C@H](OCc1ccccc1)C(C)C)OC,0.281,-0.759,0.364,-0.481,-0.79,-0.096,-0.19,-0.116,-0.062,0.215
CC(C)=CCCC(C)=CCON=C1C[C@@H](O)[C@@H](O)[C@@H]2[C@@H]3C(=O)N(Cc4ccc5c(c4)OCO5)C(=O)[C@@H]3CC[C@@H]12,0.909,0.298,0.368,0.359,-0.0661,0.0388,-0.0396,0.824,0.999,0.59
O=C1CCCC=C1C(O)c1ccc([N+](=O)[O-])cc1 (stereo not given),-0.607,-0.67,0.387,-0.79,-0.499,-0.101,-0.288,-0.489,0.315,-0.237
CCOC(=O)CCN1C(=O)[C@H]2[C@H]3[C@H](O)[C@H](O)CC(=NNC(=O)OCC)[C@H]3CC[C@H]2C1=O,-0.0248,-2.37,0.679,-0.842,-1.67,-0.1,-0.0626,0.121,-0.0184,-0.798
C[C@H]1CC[C@H]2C(=O)OC(COc3ccc(C(C)(C)C)cc3)CN2[C@@H]1c1ccc(Br)cc1 (stereo not given in full),1.1,1.1,0.0037,0.464,0.14,-0.277,-0.0709,-0.111,0.0437,0.319
CCc1cc2c(nc1CC)CCN(CCC(C)=NO[C@@H]1O[C@H](COC(C)=O)[C@@H](OC(C)=O)[C@H](OC(C)=O)[C@H]1OC(C)=O)C2,1.31,-0.998,1.3,-0.199,-0.502,0.0251,-0.291,-0.152,2.85,1.01
O=C1[C@H]2[C@H]3[C@H](O)[C@H](O)CC(=NO[C@@H]4O[C@H](CO)[C@@H](O)[C@H](O)[C@H]4O)[C@H]3CC[C@H]2C(=O)N1c1ccc(F)cc1F,0.491,0.29,0.382,-0.466,-1.2,-0.0088,0.178,-0.273,-0.267,0.184
